# Test results reported in PubChem BioAssay (EPA / NIEHS).
# Records with an inconclusive call do not appear. Where a structure was tested more than once in an assay, its records may differ in their call. Activity calls are given as the source filed them. How the source made its calls: active means hit-call score of the fitted dose curve at least 0.9, where 1 is the maximum; inconclusive means response in the unintended direction; inactive means score below 0.9.
# Legend:
# [1] = target: bovine Estrogen Receptor (ER), ESR1 (gene 407238) (UniProt P49884); experiment: NVS_NR_bER: NovaScreen (NVS) Nuclear Receptor Binding Assay for bovine Estrogen Receptor (ER) (AID 2283345);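 further: actives lower the bound radioligand count which means they displace the ER ligand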
# In short: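 Displacement of a radioligand from estrogen receptor in bovine uterine membrane preparations; scintillation signal taken at 18 hours, DMSO as baseline. Single-concentration duplicates (25 uM) preceded concentration-response follow-up of actives.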
# [2] = target: chimpanzee Androgen Receptor (AR), AR (gene 747460) (UniProt O97775); experiment: NVS_NR_cAR: NovaScreen (NVS) Nuclear Receptor Binding Assay for chimpanzee Androgen Receptor (AR) (AID 2283346);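 further: radioligand displacement from AR measured by scintillation counting in a cell-free assay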
# In short: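 Cell-free radioligand displacement using receptor protein extracted from Sf9/Sf21 cells; bound radioligand measured by scintillation counting 72 hours after chemical dosing. Loss of signal versus DMSO baseline indicates binding; primary screen single-concentration in duplicate at 25 uM, actives followed in concentration series.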
# [3] = target: rat Mineralocorticoid Receptor (MR), Nr3c2 (gene 25672) (UniProt P22199); experiment: NVS_NR_rMR: NovaScreen (NVS) Nuclear Receptor Binding Assay for rat Mineralocorticoid Receptor (MR) (AID 2283355)
# In short: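 Single-concentration duplicate screen (25 uM) of radioligand binding in adrenalectomized rat brain supernatant; scintillation detection 24 h after dosing. Positive and negative controls ran on each plate, and confirmed actives went to concentration-response.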
# [4] = test system: NCBI gene 100848466; experiment: NVS_NR_bPR: NovaScreen (NVS) Nuclear Receptor Binding Assay for bovine Progextron Receptor (PR) (AID 2283343);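 on AC50: actives lower bound radioligand signal below DMSO meaning displacement of the label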
# In short: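 Steps: bovine uterine membranes were dosed with chemical alongside radioligand, incubated 18 hours, then radiodetected by scintillation counting. Initial testing used 25 uM in duplicate; confirmed actives were rerun as concentration series.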
# [5] = target: human Constitutive Androstane Receptor (CAR), NR1I3 (gene 9970) (UniProt Q14994); experiment: NVS_NR_hCAR_Antagonist: NovaScreen (NVS) Nuclear Receptor Binding Assay for human Constitutive Androstane Receptor Antagonism (CAR) (AID 2283344)
# In short: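 Single 25 uM duplicate primary screen, with concentration-series follow-up on actives. Cell-free binding format run in antagonist mode, TR-FRET signal taken 1 h post-dose; activity is signal loss relative to DMSO.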
# [6] = target: Estrogen receptor (Homo sapiens) (UniProt P03372); experiment: NVS_NR_hER: NovaScreen (NVS) Nuclear Receptor Binding Assay for human Estrogen Receptor (ER) (AID 2283348)
# In short: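 Radiodetection of ligand displacement in a lysate-based, cell-free format using MCF7 extracts, read at 18 hours. Duplicate 25 uM primary testing, then concentration series for actives.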
# [7] = target: Estrogen receptor (Homo sapiens) (UniProt P03372); experiment: OT_ER_ERaERa_1440: Odyssey Thera (OT) 24-hour HEK293T Protein-Complementation Assay for Estrogen Receptor-alpha/-alpha Homodimer (AID 2283349);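 further: hits raise fluorescence above DMSO for agonists and antagonists alike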
# In short: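 Stably transfected HEK293T; ERα LBD homodimer PCA. 24 h dosing, fluorescence intensity read, gain-of-signal vs DMSO.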
# [8] = target: Estrogen receptor (Homo sapiens) (UniProt P03372); experiment: OT_ER_ERaERa_0480: Odyssey Thera (OT) 8-hour HEK293T Protein-Complementation Assay for Estrogen Receptor-alpha/-alpha Homodimer (AID 2283351);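 further: rise in fluorescence from reassembled reporter fragments on ERα LBD homodimer in nucleus or whole cell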
# In short: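 Read-out: fluorescence intensity rise relative to DMSO, nuclear for agonists, nuclear plus cytoplasmic for antagonists. Construct is the ERα LBD (aa 310-547) homodimer fragment-complementation pair, stably expressed in HEK293T; exposure 8 h.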
# [9] = target: Estrogen receptor (Homo sapiens) + Estrogen receptor beta (Homo sapiens) (UniProt P03372+Q92731); experiment: OT_ER_ERaERb_0480: Odyssey Thera (OT) 8-hour HEK293T Protein-Complementation Assay for Estrogen Receptor-alpha/-beta Heterodimer (AID 2283352)
# In short: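 Compound added to HEK293T cells carrying split-reporter-tagged ER-alpha and ER-beta LBDs, incubated 8 hours, then imaged by laser scanning cytometer. Signal rise in nucleus, or nucleus and cytoplasm, over vehicle was fitted in the positive direction.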
# [10] = target: Androgen Receptor/SRC-1 Co-activator, AR (gene 367) (UniProt P10275); experiment: OT_AR_ARSRC1_0960: Odyssey Thera (OT) 16-hour HEK293T Protein-Complementation Assay for Androgen Receptor/SRC-1 Co-activator (AID 2283353);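 further: actives raise the signal above DMSO so potency reflects increased AR and SRC-1 complex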
# In short: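 Readout: 488 nm nuclear-to-cytoplasmic fluorescence ratio from imaging of at least 400 cells per image, 16 h post-dose. Reporter is Venus YFP complementation between AR and SRC-1 fusions, stably expressed in HEK293T; activity scored upward relative to DMSO.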
# [11] = target: Androgen Receptor/SRC-1 Co-activator, AR (gene 367) (UniProt P10275); experiment: OT_AR_ARSRC1_0480: Odyssey Thera (OT) 8-hour HEK293T Protein-Complementation Assay for Androgen Receptor/SRC-1 Co-activator (AID 2283354);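 further: hits raise the complementation signal above DMSO so AC50 marks enhancers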
# In short: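 After 8 h dosing, stably expressing HEK293T cells with split-Venus AR/SRC-1 fusions were imaged (488, 635nm). The 488nm N/C ratio per image gave the endpoint, analysed in the positive direction against DMSO.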
# [12] = target: Estrogen receptor beta (Homo sapiens) (UniProt Q92731); experiment: OT_ER_ERbERb_0480: Odyssey Thera (OT) 8-hour HEK293T Protein-Complementation Assay for Estrogen Receptor-beta/-beta Homodimer (AID 2283357);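 further: active means signal gain over DMSO baseline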
# In short: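 Fluorescence gain from complemented reporter fragments on ER-beta LBD homodimer in HEK293T was quantified against DMSO controls after 8 h treatment, fixation in 4% formaldehyde and Draq5 staining.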
# [13] = NVS_IC_rCaBTZCHL: NovaScreen (NVS) Ion Channel Assay for Calcium Channel, Type L, Benzothiazepine Site (CaBTZCHL) (AID 2283337)
# In short: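 Rat cortical membrane preparation, cell-free. Radioligand displaced by test chemical; 1.5 h incubation; filtration, scintillation count. DMSO = negative control/baseline. Primary: duplicate, 25 uM; secondary: concentration series.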
# [14] = target: bovine Gamma-Aminobutyric Acid Type A Receptor Agonist (GABAR Agonist), GABRA1 (gene 780973) (UniProt P08219); experiment: NVS_LGIC_bGABAR_Agonist: NovaScreen (NVS) Ligand-Gated Ion Channel Assay for bovine Gamma-Aminobutyric Acid Type A Receptor Agonist (GABAR Agonist) (AID 2283338)
# In short: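 Radioligand binding to bovine cerebellar membranes in agonist format, read by filter-based scintillation counting after 1 h. Primary screen in duplicate at 25 uM, with actives followed in concentration series. Gain of signal versus DMSO.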
# [15] = test system: guinea pig Histamine Receptor (H2), gene 100729734; experiment: NVS_GPCR_gH2: NovaScreen (NVS) G Protein-Coupled Receptor Assay for guinea pig Histamine Receptor (H2) (AID 2283342)
# In short: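 Guinea pig striatal membrane preparation with specific radioligand; bound counts measured by filtration and scintillation 1 h post-dosing, DMSO as baseline. Chemicals passing a 25 uM duplicate screen were titrated to a 50 uM maximum.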
# Sequence of Androgen Receptor/SRC-1 Co-activator, AR (gene 367) (P10275 whole entry, looked up, the tested form may be a part): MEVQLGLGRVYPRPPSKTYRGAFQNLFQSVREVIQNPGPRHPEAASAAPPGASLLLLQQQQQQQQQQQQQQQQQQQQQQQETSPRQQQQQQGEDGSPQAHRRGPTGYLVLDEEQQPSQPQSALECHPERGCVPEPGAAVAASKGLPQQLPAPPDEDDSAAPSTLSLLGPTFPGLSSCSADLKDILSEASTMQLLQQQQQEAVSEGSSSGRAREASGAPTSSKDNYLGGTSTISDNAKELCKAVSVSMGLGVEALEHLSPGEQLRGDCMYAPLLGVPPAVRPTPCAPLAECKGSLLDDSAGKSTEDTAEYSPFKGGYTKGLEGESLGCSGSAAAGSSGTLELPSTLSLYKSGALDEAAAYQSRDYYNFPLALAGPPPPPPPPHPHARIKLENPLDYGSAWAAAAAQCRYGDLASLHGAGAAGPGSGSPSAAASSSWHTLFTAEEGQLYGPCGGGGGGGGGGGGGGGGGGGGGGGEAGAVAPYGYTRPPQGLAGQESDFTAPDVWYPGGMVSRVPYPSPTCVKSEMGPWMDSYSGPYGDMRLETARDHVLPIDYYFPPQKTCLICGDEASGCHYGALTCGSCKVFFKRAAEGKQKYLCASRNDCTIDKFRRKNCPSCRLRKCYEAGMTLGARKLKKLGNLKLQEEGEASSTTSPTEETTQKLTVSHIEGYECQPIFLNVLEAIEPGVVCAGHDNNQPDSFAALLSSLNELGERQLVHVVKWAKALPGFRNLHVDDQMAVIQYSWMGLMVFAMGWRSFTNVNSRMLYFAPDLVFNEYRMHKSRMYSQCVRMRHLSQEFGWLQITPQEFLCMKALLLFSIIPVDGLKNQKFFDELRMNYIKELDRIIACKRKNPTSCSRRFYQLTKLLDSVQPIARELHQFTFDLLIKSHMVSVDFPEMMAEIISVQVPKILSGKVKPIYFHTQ
# Sequence of Estrogen receptor (Homo sapiens) (P03372 whole entry, looked up, the tested form may be a part): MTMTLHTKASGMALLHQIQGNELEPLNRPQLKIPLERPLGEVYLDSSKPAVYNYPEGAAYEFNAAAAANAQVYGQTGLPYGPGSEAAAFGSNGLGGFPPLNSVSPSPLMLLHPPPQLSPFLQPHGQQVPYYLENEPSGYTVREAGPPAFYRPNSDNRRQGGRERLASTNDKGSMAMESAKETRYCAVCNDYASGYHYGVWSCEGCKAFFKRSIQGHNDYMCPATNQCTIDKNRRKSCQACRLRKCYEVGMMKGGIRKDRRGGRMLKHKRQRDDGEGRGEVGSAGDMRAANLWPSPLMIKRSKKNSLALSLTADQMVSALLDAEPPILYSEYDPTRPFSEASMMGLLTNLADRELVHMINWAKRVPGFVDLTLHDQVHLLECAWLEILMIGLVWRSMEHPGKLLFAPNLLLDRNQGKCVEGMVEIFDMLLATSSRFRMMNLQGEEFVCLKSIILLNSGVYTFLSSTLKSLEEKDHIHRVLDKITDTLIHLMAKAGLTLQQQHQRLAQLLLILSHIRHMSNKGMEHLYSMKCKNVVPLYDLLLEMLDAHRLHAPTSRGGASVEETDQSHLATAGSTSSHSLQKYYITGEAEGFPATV
# Sequence of Estrogen receptor beta (Homo sapiens) (Q92731 whole entry, looked up, the tested form may be a part): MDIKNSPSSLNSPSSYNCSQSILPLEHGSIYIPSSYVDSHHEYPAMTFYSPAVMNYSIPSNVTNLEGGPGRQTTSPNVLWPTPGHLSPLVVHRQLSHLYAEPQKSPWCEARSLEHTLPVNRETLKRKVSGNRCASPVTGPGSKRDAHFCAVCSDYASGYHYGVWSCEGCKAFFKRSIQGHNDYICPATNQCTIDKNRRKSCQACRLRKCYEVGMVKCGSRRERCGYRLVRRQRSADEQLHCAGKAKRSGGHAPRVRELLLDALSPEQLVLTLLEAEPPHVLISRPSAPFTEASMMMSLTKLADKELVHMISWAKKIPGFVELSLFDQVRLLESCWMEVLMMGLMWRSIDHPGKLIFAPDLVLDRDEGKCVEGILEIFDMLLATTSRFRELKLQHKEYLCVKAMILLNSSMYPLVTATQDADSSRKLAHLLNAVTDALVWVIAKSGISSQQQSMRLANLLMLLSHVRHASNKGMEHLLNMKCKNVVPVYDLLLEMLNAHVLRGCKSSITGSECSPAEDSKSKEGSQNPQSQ
# Sequence of chimpanzee Androgen Receptor (AR), AR (gene 747460) (O97775 whole entry, looked up): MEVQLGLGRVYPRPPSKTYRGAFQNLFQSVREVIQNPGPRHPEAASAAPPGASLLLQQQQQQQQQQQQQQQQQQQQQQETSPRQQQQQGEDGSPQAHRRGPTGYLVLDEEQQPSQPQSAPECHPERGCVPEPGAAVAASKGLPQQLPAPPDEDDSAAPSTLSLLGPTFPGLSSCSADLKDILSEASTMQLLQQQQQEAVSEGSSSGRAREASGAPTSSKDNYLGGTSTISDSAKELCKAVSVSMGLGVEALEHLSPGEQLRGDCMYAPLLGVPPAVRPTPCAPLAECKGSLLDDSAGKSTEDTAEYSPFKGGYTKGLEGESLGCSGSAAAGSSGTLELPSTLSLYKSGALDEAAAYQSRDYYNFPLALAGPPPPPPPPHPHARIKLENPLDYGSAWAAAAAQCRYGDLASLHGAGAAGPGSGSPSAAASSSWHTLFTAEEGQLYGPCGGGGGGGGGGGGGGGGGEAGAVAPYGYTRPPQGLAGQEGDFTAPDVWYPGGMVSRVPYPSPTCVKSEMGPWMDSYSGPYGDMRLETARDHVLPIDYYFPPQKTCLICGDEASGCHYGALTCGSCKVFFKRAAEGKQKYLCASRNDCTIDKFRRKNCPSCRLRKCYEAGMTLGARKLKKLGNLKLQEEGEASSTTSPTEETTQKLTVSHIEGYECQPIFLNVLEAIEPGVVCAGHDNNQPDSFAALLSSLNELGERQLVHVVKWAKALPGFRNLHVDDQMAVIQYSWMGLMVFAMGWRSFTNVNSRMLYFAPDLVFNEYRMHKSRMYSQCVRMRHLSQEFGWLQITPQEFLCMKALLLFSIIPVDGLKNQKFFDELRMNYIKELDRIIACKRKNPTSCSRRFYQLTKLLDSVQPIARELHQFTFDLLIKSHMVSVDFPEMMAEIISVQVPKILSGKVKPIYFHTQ
# Sequence of bovine Estrogen Receptor (ER), ESR1 (gene 407238) (P49884 whole entry, looked up): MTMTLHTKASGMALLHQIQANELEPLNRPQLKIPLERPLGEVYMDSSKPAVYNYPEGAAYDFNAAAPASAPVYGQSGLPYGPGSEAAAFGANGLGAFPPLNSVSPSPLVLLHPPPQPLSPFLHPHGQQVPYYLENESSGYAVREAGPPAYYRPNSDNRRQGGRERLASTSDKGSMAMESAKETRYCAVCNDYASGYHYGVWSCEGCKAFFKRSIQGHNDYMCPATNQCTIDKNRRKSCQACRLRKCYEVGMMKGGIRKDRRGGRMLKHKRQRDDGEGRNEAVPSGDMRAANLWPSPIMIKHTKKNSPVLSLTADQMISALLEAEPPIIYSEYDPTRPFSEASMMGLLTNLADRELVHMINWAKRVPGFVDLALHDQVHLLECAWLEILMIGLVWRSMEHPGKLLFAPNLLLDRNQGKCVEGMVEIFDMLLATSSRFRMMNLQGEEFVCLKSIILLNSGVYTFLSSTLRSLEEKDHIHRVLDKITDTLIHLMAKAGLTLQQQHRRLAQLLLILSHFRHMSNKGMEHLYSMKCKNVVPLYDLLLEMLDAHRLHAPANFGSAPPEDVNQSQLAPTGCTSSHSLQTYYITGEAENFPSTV
# Sequence of Estrogen receptor (Homo sapiens) + Estrogen receptor beta (Homo sapiens) (P03372 whole entry, looked up): as the sequence (P03372 whole entry, looked up, the tested form may be a part) above
# Sequence of Estrogen receptor (Homo sapiens) + Estrogen receptor beta (Homo sapiens) (Q92731 whole entry, looked up): as the sequence (Q92731 whole entry, looked up, the tested form may be a part) above
# Sequence of human Constitutive Androstane Receptor (CAR), NR1I3 (gene 9970) (Q14994 whole entry, looked up): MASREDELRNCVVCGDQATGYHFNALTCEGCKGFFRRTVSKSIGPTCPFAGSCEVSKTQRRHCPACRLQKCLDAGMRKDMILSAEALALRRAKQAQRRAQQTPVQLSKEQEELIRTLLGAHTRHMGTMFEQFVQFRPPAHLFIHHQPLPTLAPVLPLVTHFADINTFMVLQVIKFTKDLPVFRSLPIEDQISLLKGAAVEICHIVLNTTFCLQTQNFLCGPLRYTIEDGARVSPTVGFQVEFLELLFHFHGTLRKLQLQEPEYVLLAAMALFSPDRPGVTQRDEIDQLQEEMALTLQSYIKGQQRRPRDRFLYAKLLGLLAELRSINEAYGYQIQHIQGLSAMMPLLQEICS
# Sequence of bovine Gamma-Aminobutyric Acid Type A Receptor Agonist (GABAR Agonist), GABRA1 (gene 780973) (P08219 whole entry, looked up): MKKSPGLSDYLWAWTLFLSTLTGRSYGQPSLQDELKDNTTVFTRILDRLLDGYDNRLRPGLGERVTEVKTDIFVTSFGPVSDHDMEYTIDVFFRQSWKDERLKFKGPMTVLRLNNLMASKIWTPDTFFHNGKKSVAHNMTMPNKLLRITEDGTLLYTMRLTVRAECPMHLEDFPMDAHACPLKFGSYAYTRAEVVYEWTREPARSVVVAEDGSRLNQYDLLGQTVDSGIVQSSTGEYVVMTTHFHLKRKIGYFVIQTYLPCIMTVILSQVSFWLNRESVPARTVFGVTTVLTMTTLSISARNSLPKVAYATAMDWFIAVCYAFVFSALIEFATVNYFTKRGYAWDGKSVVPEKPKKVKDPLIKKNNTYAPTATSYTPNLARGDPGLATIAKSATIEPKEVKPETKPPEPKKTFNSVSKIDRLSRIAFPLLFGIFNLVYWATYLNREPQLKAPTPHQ
compound,measurement,setting,value
C[C@]12CC[C@@H]3c4ccc(O)cc4CC[C@H]3[C@@H]1CCC2=O,outcome,[1],inactive
same,AC50,[2],0.472 µM (active)
same,outcome,[2],inactive
same,outcome,[3],inactive
Cc1c2ccccc2c(C)c2c1ccc1ccccc12,AC50,[4],9.4 µM (active)
same,outcome,[5],inactive
same,outcome,[1],inactive
same,outcome,[2],inactive
same,outcome,[6],inactive
same,outcome,[7],inactive
same,outcome,[8],inactive
same,outcome,[9],inactive
same,AC50,[10],13.7 µM (active)
same,AC50,[11],11.6 µM (active)
same,outcome,[12],inactive
CCOC(=O)O[C@H](C)OC(=O)c1ccc2c(c1)cc(C(=O)NC1CCN(C(C)C)CC1)n2Cc1cc(-c2ccc(Cl)s2)on1,AC50,[13],9.12 µM (active)
same,AC50,[14],11.8 µM (active)
same,AC50,[15],13.3 µM (active)
same,AC50,[2],17.8 µM (active)
same,outcome,[6],inactive
same,outcome,[7],inactive
same,outcome,[8],inactive
same,outcome,[12],inactive
Cc1ccc2oc(CN(Cc3ccccc3)C(=O)Nc3c(F)cc(F)cc3F)c(-c3ccc(Cl)cc3)c2c1,outcome,[4],inactive
same,outcome,[7],inactive
same,outcome,[8],inactive
same,outcome,[9],inactive
same,outcome,[12],inactive
CN(C)c1ccc(C(=C2C=CC(=[N+](C)C)C=C2)c2ccc(N(C)C)cc2)cc1,AC50,[13],5.44 µM (active)
same,AC50,[15],0.827 µM (active)
same,AC50,[4],4.43 µM (active)
same,outcome,[1],inactive
same,AC50,[2],17.7 µM (active)
same,outcome,[6],inactive
same,outcome,[7],inactive
same,outcome,[8],inactive
same,AC50,[10],0.273 µM (active)
same,AC50,[11],3.28 µM (active)
Clc1cc(Cl)c2c(c1)N=C1CCCCCN1C2,outcome,[13],inactive
same,AC50,[15],1.85 µM (active)
same,outcome,[5],inactive
same,outcome,[7],inactive
same,outcome,[8],inactive
